Experimental data: PubChem BioAssay (NCATS)
Results filed as inconclusive are left out. The source made the active and inactive calls. Unless noted, calls come from the whole dose curve; as a rule, active = well fitted curve in the direction sought with a large enough effect; inconclusive = small, poorly fitted or top-dose-only effect, or another doubt; inactive = no such curve, though single readings can be large; an effect the other way counts as inactive or inconclusive.

Experiments:
[1] = P-glycoprotein substrates identified in KB-8-5-11 adenocarcinoma cell line, qHTS therapeutic library screen (AID 1346987); note: nearly all actives have a fitted effect of over 65% in size; note: potency is the fitted concentration of half-maximal effect
Method in brief: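 KB-8-5-11: colchicine-selected sub-line of KB-3-1 over-expressing P-gp; assay medium lacked colchicine. 72 h drug exposure at 37 degree C, CellTiter-Glo.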

[2] = Primary qHTS for inhibitors of nuclear receptor binding SET domain protein 2 (NSD2) in an RCH-ACV wild type WT cells (2C) (AID 1645877); note: nearly all actives have a fitted effect of over 70% in size; note: potency is the fitted concentration of half-maximal effect
NIH3T3 = assay: Cytotoxic Profiling of Annotated Libraries Using Quantitative High-Throughput Screening (AID 1296008); conditions: Five cell lines viability, CellTiter-Glo ATP luminescence, 48-72 h; max response: stronger effect = lower value; note: nearly all actives have a fitted effect of over 60% in size; note: potency is the fitted concentration of half-maximal effect; for max response: % is set by controls: 0 for no effect and ±100 for the full control effect
Method in brief: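 Cytotoxicity was measured as CellTiter-Glo ATP luminescence, read after 10 min at room temperature. Compound treatment of the cells lasted 48 or 72 hr at 37 degrees Celsius in a qHTS format.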

HACAT = assay: qHTS assay to identify novel small-molecules to repurpose for Merkel cell carcinoma treatment (AID 1296009); conditions: MCC and control cell lines, CellTiter-Glo viability, 72 h; at 44.8 µM (top of the series) unless noted; note: nearly all actives have a fitted effect of over 60% in size
Method in brief: (§1)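 After compound transfer in DMSO, plates were kept 72 hr at 37 degree celsius. Luminescent ATP signal from CellTiter-Glo served as viability measure, normalized against DMSO and no-cell controls.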

CAOV3 = assay: Primary qHTS to identify gynecologic anti-cancer compounds using libraries of approved drugs and bioactive compounds (AID 1345084); conditions: Gynecologic cancer cell panel viability, ATPlite luminescence, 48 h; series mostly up to 57.5 µM; note: nearly all actives have a fitted effect of over 55% in size; note: potency is the fitted concentration of half-maximal effect
Method in brief: (§2)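 Luminescence from the ATPlite ATP-monitoring reagent indicates viable cell number; lower signal means cytotoxicity. Cells received compound 16 h after seeding and were exposed for 48 h across five concentrations.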

HeLa = assay: as above; conditions: Gynecologic cancer cell panel viability, ATPlite luminescence, 48 h; series mostly up to 57.5 µM
Method in brief: as §2

JEG-3 = assay: as above; conditions: Gynecologic cancer cell panel viability, ATPlite luminescence, 48 h; series mostly up to 57.5 µM
Method in brief: as §2

SKOV3 = assay: as above; conditions: Gynecologic cancer cell panel viability, ATPlite luminescence, 48 h; series mostly up to 57.5 µM
Method in brief: as §2

[3] = tested on: Zika virus NS2B-NS3 protease (unlinked complex); assay: Primary screen GU Rhodamine qHTS for Zika virus inhibitors: Unlinked NS2B-NS3 protease assay (AID 1347159); note: nearly all actives have a fitted effect of over 60% in size; note: potency is the fitted concentration of half-maximal effect
Method in brief: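 A qHTS format was used, with compound concentrations ranging up to 114 microM. Each compound was preincubated with 25 nM NS2B-NS3 protease, and the substrate was then added at 1.5 microM. Curves were fitted with a 4-parameter Hill model.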

[4] = Primary redox qHTS assay for identification of artifact compounds. (AID 1845223);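 note: 0% = DMSO and 100% = reference compound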
Method in brief: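 Amplex Red (25 uM) and HRP (250 mU/mL) in HBSS, with compounds for 15 min, then 250 uM DTT for 30 min, room temperature, dark. Fluorescence 525/598 nm read; normalized to DMSO and 10 uM DA3003; Hill fit.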

CRL-7250 = normal cell line; assay: qHTS assay to identify novel small-molecules to repurpose for Merkel cell carcinoma treatment (AID 1296009); conditions: MCC and control cell lines, CellTiter-Glo viability, 72 h; series mostly up to 92 µM; note: nearly all actives have a fitted effect of over 60% in size
Method in brief: as §1

[5] = P-glycoprotein substrates identified in KB-3-1 adenocarcinoma cell line, qHTS therapeutic library screen (AID 1346986); note: nearly all actives have a fitted effect of over 60% in size
Method in brief: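 Counter-screen: cherry-picked hits retested in the KB pair and in HEK-293 pcDNA/MDR-19 cells ± tariquidar. Primary screen used 72 h CellTiter-Glo viability in KB-3-1 and KB-8-5-11.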

[6] = target: Cytochrome P450 2D6 (Homo sapiens) (UniProt P10635); assay: Cytochrome P450 family 2 subfamily D member 6 (CYP2D6) small molecule antagonists: luciferase biochemical (cell-free) qHTS assay (AID 1645840; active = well fitted curve in the direction sought with a large enough effect in the repeat runs; an effect the other way counts as inactive or inconclusive; note: % is set by controls: 0 for no effect and ±100 for the full control effect; nearly all actives have a fitted effect of over 55% in size)
Chain of Cytochrome P450 2D6 (Homo sapiens) (P10635 whole entry, looked up): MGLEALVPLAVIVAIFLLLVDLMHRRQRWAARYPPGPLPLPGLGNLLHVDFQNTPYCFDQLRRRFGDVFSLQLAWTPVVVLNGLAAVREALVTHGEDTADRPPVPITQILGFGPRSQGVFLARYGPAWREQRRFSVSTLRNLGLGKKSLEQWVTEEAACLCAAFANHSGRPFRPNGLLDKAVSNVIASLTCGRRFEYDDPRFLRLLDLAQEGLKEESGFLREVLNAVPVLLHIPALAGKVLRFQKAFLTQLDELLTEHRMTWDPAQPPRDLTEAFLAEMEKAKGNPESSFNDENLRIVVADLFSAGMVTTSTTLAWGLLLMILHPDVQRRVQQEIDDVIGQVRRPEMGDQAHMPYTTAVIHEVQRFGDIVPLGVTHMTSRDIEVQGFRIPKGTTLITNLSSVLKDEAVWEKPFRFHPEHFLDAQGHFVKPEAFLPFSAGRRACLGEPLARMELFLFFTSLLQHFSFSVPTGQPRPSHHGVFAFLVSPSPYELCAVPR
Method in brief: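 P450-Glo luminescent screen: recombinant CYP2D6 enzyme–proluciferin substrate mix preincubated with compound 10 min at room temperature, then NADPH regeneration added for 1 h at room temperature. Detection reagent added for 20 min; luciferin light read as relative luminescence units.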

[7] = target: Cytochrome P450 2C9 (Homo sapiens) (UniProt P11712); assay: Cytochrome P450 family 2 subfamily C member 9 (CYP2C9) small molecule antagonists: luciferase biochemical (cell-free) qHTS assay (AID 1645842; active = well fitted curve in the direction sought with a large enough effect in the repeat runs; an effect the other way counts as inactive or inconclusive; note: nearly all actives have a fitted effect of over 55% in size; note: potency is the fitted concentration of half-maximal effect)
Chain of Cytochrome P450 2C9 (Homo sapiens) (P11712 whole entry, looked up): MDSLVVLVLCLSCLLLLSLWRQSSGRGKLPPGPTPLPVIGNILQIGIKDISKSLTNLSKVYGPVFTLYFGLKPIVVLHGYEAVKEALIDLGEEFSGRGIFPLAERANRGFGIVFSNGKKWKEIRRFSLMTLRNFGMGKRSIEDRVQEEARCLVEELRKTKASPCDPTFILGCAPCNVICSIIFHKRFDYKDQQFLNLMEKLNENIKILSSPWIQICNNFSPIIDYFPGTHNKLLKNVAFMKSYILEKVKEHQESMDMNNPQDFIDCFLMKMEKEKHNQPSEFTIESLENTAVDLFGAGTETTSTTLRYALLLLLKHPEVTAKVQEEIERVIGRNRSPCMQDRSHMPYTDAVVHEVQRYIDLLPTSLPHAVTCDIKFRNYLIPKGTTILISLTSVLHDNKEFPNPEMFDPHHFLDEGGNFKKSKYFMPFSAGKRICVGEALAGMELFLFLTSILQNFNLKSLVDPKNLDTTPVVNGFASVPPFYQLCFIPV
Method in brief: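 Luminescence, after 20 min with luciferin detection reagent, reflected CYP2C9 turnover during a 1 h NADPH-driven reaction at 37C. Enzyme-substrate mix contained 0.4% bovine serum albumin and was preincubated with compound 10 min at room temperature.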

[8] = Cytotoxicity counterscreen for inhibitors of SARS-CoV-2 cell entry (AID 1645845; calls by dose curve; note: nearly all actives have a fitted effect of over 50% in size)
Method in brief: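 48 h compound treatment (after 1 h preincubation), HEK293-ACE2 cells, 37 C/5% CO2; ATP luminescence endpoint; normalized to cell wells and media blanks.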

C=C1[C@@]23C(=O)O[C@H](C)[C@]24O[C@@]2(C(=C)[C@]5(C=CC(=O)OC5(C)C)CC[C@]32C)[C@H](O)[C@@]1(C)OC4=O
inactive: Potency [1] | Potency [2] | max response (NIH3T3) 0.197% | outcome (HACAT) inactive [at 17.4 µM] | Potency (CAOV3) | Potency (HeLa) | Potency (JEG-3) | Potency (SKOV3)

CC1CCCC(O)CC(=O)Cc2cc(O)cc(O)c2C(=O)O1 (stereo not given)
inactive: Potency [1] | Potency [3] | Potency [2] | Potency [4] | max response (NIH3T3) 2.95% | outcome (HACAT) | Potency (CAOV3) | Potency (HeLa) | Potency (JEG-3) | Potency (SKOV3)

CN1CCc2cc3c(cc2C1C1OC(=O)c2c1ccc1c2OCO1)OCO3 (stereo not given)
inactive: Potency [1] | Potency [3] | Potency [2] | Potency [4] | max response (NIH3T3) 0.735% | Potency (CAOV3) | Potency (HeLa) | Potency (JEG-3) | Potency (SKOV3)

C/C=C(/C)C1C=CC2CC(C)CC(C)C2C1/C(O)=C1\C(=O)NC(CC(C)(O)C(=O)O)C1=O (stereo not given)
inactive: Potency [1] | Potency [2] | max response (NIH3T3) 1.49% | Potency (CRL-7250) | Potency (HeLa) | Potency (JEG-3) | Potency (SKOV3)

CN1CCc2cc3c(cc2[C@H]1[C@@H]1OC(=O)c2c1ccc1c2OCO1)OCO3
inactive: Potency [5] | Potency [1] | Potency [3] | Potency [2] | Potency [4] | max response (NIH3T3) -16.9% | outcome (HACAT) | Potency (CAOV3) | Potency (HeLa) | Potency (JEG-3) | Potency (SKOV3)

COc1ccsc1CNCC[C@@]1(c2ccccn2)CCOC2(CCCC2)C1
inactive: Potency [1] | Potency [3] | Potency [6] | Potency [7] | Potency [2] | Potency [4] | max response (NIH3T3) -1.76% | Potency (CAOV3) | Potency (HeLa) | Potency (JEG-3) | Potency (SKOV3)

C=CC/C=C\C/C=C\CCCCCCCc1cc(O)cc(O)c1
inactive: Potency [4] | max response (NIH3T3) -20.8% | outcome (HACAT) | Potency (CAOV3) | Potency (HeLa) | Potency (JEG-3) | Potency (SKOV3)

CN1C(=O)CN=C(c2ccccc2Cl)c2cc(Cl)ccc21
inactive: Potency [1] | Potency [6] | Potency [2] | Potency [4] | max response (NIH3T3) 4.35% | Potency (CRL-7250) | Potency (CAOV3) | Potency (HeLa) | Potency (JEG-3) | Potency (SKOV3)
active: Potency [7] 21.3 µM

C[C@]12CCC(=O)C=C1CC[C@@H]1[C@@H]2[C@@H](O)C[C@]2(C)C(=O)CC[C@@H]12
inactive: Potency [1] | Potency [3] | Potency [2] | Potency [4] | max response (NIH3T3) 2.17% | Potency (CRL-7250) | Potency (CAOV3) | Potency (HeLa) | Potency (JEG-3) | Potency (SKOV3)

COC(=O)[C@]12CCCC(C)(C)C1CCc1cc(C(C)C)c(O)c(O)c12 (stereo not given in full)
active: Potency [3] 4.47 µM
inactive: Potency [1] | max response (NIH3T3) 2.35% | outcome (HACAT) | Potency (CAOV3) | Potency (JEG-3) | Potency (SKOV3)

C[C@@H]1CCC/C=C/[C@H]2C[C@@H](O)C[C@@H]2[C@@H](O)/C=C/C(=O)O1
inactive: Potency [3] | Potency [4]
active: Potency [1] 0.164 µM | Potency [2] 0.409 µM | Potency (NIH3T3) 4.11 µM | Potency (CAOV3) 0.316 µM | Potency (HeLa) 0.501 µM | Potency (JEG-3) 1 µM | Potency (SKOV3) 0.355 µM

COCC(C(=O)OC1CC2CCC(C1)N2C)c1ccccc1 (stereo not given)
inactive: Potency [5] | Potency [1] | Potency [3] | Potency [2] | Potency [4] | max response (NIH3T3) 3.79% | outcome (HACAT) | Potency (CAOV3) | Potency (HeLa) | Potency (JEG-3)

CS[C@]1(CO)C(=O)N2[C@H]3C(=CC=C[C@@H]3O)C[C@@]2(SC)C(=O)N1C
inactive: Potency [5] | Potency [1] | Potency [2] | max response (NIH3T3) -3.97% | Potency (CRL-7250) | Potency (JEG-3) | Potency (SKOV3)

COC1C=CC23c4cc5c(cc4COC2(O)CN(C)C3C1)OCO5 (stereo not given)
inactive: Potency [5] | Potency [1] | Potency [3] | Potency [2] | Potency [4] | max response (NIH3T3) -0.709% | outcome (HACAT) | Potency (CAOV3) | Potency (HeLa) | Potency (JEG-3)

CC1(C)C(=O)N(c2ccc(C#N)c(C(F)(F)F)c2)C(=O)N1CCCCO
inactive: Potency [1] | Potency [3] | Potency [6] | Potency [2] | Potency [4] | max response (NIH3T3) -6.14% | Potency (CAOV3) | Potency (HeLa) | Potency (JEG-3) | Potency (SKOV3)
active: Potency [7] 10.7 µM

COc1ccc(CN(C(=O)[C@@H](N)Cc2c(C)cc(C(N)=O)cc2C)[C@@H](C)c2ncc(-c3ccccc3)[nH]2)cc1C(=O)O
inactive: Potency [1] | Potency [8] | max response (NIH3T3) -6.08% | Potency (CAOV3) | Potency (HeLa) | Potency (JEG-3) | Potency (SKOV3)
